Laboratory results from ChEMBL document CHEMBL1961873, “Compounds: GSK PKIS; Assays: Nanosyn kinase panel” (2012).

Columns and labels:
[1] = target: Fibroblast growth factor receptor 4 (Homo sapiens) (UniProt P22455); conditions: at 1 µM;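 further: reported figure is the averaged percent inhibition of FGFR4, from the GSK PKIS kinase screening panel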
[2] = target: Tyrosine-protein kinase Fgr (Homo sapiens) (UniProt P09769); conditions: at 0.1 µM
[3] = target: Tyrosine-protein kinase Fgr (Homo sapiens) (UniProt P09769); conditions: at 1 µM
[4] = target: Vascular endothelial growth factor receptor 1 (Homo sapiens) (UniProt P17948); conditions: at 0.1 µM
[5] = target: Vascular endothelial growth factor receptor 1 (Homo sapiens) (UniProt P17948); conditions: at 1 µM
[6] = target: Receptor-type tyrosine-protein kinase FLT3 (Homo sapiens) (UniProt P36888); conditions: at 0.1 µM
[7] = target: Receptor-type tyrosine-protein kinase FLT3 (Homo sapiens) (UniProt P36888); conditions: at 1 µM
[8] = system: T1, Receptor-type tyrosine-protein kinase FLT3 (Homo sapiens), P36888 [D835Y]; conditions: at 0.1 µM
T1 sequence (whole entry): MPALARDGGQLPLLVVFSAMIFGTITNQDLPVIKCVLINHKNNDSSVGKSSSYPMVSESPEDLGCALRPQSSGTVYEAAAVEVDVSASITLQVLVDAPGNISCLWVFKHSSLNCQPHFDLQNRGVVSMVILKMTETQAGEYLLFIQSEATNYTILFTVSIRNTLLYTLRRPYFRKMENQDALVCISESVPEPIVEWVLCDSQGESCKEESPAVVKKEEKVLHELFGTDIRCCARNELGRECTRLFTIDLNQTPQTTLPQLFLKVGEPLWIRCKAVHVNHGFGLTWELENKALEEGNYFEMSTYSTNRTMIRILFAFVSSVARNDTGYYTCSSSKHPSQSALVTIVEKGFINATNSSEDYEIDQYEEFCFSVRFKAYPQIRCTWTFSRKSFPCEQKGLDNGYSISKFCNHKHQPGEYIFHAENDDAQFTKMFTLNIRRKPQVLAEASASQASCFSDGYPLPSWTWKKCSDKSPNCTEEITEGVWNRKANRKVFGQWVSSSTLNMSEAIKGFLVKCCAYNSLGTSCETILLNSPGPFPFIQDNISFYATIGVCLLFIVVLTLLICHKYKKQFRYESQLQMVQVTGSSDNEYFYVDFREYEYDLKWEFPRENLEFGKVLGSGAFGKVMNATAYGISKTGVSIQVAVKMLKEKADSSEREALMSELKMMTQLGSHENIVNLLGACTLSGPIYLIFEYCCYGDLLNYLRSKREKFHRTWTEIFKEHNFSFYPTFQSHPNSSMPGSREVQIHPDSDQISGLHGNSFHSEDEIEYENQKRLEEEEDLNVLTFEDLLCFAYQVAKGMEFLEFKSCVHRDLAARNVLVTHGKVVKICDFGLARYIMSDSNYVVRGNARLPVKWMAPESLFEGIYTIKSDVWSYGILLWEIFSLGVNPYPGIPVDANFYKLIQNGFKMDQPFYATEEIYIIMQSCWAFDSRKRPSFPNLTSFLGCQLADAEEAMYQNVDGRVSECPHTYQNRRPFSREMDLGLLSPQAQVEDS

[9] = target: Non-receptor tyrosine-protein kinase TYK2 (Homo sapiens) (UniProt P29597); conditions: at 1 µM;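 further: values are mean percent inhibition of TYK2 kinase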
Sequence of Non-receptor tyrosine-protein kinase TYK2 (Homo sapiens) (P29597 whole entry): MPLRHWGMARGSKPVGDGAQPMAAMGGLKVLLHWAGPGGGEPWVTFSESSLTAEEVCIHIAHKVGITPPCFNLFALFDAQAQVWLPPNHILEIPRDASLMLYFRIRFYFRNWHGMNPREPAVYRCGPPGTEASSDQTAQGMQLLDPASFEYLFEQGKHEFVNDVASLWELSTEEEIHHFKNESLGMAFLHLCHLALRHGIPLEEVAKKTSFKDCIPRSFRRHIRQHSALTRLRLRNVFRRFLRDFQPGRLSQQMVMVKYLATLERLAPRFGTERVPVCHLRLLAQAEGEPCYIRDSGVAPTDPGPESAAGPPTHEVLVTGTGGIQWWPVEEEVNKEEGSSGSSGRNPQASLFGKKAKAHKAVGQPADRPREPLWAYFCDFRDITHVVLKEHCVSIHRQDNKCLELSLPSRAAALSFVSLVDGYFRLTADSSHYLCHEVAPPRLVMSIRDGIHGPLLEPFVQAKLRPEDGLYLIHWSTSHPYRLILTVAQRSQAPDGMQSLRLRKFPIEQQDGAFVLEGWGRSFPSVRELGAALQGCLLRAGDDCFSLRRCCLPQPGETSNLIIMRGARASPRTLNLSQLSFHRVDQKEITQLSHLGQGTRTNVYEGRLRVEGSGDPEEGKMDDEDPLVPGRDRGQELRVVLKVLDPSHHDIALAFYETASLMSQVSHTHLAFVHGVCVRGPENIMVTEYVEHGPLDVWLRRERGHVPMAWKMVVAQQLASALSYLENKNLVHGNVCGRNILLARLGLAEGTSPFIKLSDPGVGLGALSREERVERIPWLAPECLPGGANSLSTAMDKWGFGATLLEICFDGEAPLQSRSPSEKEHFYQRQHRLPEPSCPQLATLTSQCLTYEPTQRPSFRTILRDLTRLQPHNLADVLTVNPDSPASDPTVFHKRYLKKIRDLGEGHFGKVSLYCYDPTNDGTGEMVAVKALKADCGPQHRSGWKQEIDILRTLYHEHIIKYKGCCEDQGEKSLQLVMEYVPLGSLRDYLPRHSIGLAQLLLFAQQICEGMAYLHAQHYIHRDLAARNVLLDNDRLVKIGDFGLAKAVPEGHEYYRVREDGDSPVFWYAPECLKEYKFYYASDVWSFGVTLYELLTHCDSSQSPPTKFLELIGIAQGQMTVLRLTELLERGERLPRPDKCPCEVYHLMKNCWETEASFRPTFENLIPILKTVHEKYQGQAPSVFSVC

[10] = target: T2, Tyrosine-protein kinase receptor TYRO3 (Homo sapiens) (UniProt Q06418); conditions: at 0.1 µM
T2 sequence (whole entry): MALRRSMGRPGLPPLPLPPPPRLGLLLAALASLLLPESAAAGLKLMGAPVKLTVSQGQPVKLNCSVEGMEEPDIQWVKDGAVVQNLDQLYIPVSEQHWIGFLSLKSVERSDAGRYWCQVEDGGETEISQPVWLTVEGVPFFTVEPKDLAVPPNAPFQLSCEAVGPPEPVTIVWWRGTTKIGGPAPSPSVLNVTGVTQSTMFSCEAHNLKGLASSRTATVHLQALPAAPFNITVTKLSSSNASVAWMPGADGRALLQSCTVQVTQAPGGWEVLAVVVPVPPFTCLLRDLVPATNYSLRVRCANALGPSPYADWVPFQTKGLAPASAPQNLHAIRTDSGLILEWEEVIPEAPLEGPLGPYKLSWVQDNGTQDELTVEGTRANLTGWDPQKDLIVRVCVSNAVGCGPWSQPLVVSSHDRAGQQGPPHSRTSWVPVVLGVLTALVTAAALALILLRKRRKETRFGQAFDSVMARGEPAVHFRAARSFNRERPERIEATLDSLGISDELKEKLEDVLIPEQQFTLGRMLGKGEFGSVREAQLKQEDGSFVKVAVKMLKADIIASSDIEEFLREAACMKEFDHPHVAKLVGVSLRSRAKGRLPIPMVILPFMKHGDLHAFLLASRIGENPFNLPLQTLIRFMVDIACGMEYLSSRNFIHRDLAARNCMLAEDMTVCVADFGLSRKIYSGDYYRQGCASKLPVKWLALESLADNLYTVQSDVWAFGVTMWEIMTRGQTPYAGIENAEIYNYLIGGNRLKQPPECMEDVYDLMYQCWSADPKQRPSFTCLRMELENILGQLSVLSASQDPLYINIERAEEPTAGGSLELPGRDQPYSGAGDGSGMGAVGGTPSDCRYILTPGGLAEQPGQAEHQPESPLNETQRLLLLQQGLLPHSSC

[11] = target: T2, Tyrosine-protein kinase receptor TYRO3 (Homo sapiens); conditions: at 1 µM
[12] = target: Tyrosine-protein kinase Yes (Homo sapiens) (UniProt P07947); conditions: at 0.1 µM
Sequence of Tyrosine-protein kinase Yes (Homo sapiens) (P07947 2-543 limits assumed): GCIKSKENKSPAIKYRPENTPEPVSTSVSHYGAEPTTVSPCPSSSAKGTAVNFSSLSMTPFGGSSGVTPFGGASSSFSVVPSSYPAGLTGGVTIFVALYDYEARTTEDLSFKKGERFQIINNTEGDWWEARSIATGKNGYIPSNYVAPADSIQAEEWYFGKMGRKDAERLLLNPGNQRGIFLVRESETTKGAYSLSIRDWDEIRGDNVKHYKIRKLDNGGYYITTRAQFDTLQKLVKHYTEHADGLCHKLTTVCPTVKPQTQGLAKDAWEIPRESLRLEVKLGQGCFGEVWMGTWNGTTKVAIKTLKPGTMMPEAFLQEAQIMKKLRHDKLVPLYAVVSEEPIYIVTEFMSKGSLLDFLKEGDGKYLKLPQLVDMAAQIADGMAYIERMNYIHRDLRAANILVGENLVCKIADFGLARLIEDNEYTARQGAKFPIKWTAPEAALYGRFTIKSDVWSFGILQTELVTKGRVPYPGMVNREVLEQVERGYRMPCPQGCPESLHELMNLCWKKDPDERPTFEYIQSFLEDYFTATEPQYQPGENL

[13] = target: Tyrosine-protein kinase Yes (Homo sapiens) (UniProt P07947); conditions: at 1 µM
[14] = target: T3, Tyrosine-protein kinase ZAP-70 (Homo sapiens) (UniProt P43403); conditions: at 0.1 µM
T3 sequence (whole entry): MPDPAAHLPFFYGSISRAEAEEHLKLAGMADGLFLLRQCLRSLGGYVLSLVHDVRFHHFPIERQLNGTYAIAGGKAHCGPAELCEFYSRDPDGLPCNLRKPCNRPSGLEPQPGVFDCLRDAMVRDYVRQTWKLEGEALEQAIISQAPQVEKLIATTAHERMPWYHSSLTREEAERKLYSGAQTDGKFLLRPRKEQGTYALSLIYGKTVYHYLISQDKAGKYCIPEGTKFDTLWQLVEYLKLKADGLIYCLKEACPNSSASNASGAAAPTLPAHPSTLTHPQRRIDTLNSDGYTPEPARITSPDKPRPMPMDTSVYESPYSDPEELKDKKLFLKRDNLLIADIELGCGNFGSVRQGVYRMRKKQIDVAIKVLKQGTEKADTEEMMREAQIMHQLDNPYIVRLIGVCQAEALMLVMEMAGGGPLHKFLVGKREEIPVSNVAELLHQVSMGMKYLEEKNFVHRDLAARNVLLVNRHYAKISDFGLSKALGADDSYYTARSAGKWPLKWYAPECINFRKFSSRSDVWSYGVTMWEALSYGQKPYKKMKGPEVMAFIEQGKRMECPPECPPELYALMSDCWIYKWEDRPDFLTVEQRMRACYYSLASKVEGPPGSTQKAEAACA

[15] = target: T3, Tyrosine-protein kinase ZAP-70 (Homo sapiens); conditions: at 1 µM
[16] = target: Serine/threonine-protein kinase B-raf (Homo sapiens) (UniProt P15056); conditions: at 0.1 µM
Sequence of Serine/threonine-protein kinase B-raf (Homo sapiens) (P15056 whole entry): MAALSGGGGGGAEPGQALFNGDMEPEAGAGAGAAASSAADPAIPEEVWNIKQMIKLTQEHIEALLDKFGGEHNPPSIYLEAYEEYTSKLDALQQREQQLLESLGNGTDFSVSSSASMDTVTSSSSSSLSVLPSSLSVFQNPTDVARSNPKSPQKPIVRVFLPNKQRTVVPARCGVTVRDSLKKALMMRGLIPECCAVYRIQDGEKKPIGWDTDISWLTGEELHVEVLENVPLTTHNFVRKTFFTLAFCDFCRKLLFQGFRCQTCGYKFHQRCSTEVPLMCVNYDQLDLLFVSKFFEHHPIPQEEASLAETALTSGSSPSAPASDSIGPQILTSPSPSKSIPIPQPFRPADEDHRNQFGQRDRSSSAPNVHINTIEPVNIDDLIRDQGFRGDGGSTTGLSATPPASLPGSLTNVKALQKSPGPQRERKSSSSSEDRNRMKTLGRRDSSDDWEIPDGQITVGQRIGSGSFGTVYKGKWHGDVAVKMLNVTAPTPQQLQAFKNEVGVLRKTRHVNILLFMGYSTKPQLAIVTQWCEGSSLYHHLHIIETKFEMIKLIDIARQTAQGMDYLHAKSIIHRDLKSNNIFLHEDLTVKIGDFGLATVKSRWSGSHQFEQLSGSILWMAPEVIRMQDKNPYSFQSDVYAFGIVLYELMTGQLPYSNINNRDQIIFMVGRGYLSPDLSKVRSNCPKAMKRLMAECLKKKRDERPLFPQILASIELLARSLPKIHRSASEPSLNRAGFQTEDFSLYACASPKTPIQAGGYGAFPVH

[17] = target: Serine/threonine-protein kinase B-raf (Homo sapiens) (UniProt P15056); conditions: at 1 µM
[18] = system: Serine/threonine-protein kinase B-raf (Homo sapiens), P15056 [V600E]; conditions: at 0.1 µM
Sequence of Serine/threonine-protein kinase B-raf (Homo sapiens), P15056 [V600E] (P15056 whole entry V600E): as the sequence (P15056 whole entry) above, with V600E counted along it

[19] = system: Serine/threonine-protein kinase B-raf (Homo sapiens), P15056 [V600E]; conditions: at 1 µM
[20] = target: RAF proto-oncogene serine/threonine-protein kinase (Homo sapiens) (UniProt P04049); conditions: at 0.1 µM;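 further: values are mean CRAF kinase inhibition from profiling of the GSK Published Kinase Inhibitor Set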
Sequence of RAF proto-oncogene serine/threonine-protein kinase (Homo sapiens) (P04049 whole entry): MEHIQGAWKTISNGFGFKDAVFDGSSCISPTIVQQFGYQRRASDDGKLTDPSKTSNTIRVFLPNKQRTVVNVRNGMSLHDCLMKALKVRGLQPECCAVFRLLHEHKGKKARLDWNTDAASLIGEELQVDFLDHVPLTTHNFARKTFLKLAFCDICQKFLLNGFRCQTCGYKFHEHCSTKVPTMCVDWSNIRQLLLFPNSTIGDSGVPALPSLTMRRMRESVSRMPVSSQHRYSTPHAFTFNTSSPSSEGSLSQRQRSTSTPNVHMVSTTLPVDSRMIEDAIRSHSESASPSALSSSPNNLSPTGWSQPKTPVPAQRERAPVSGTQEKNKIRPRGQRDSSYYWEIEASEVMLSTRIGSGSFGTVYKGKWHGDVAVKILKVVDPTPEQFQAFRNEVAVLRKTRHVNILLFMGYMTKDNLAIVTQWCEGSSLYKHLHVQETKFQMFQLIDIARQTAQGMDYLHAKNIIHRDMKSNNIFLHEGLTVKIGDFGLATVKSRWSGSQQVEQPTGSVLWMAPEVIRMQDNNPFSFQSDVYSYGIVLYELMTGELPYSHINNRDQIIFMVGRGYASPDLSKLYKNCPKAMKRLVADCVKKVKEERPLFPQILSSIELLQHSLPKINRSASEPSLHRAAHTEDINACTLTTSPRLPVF

Sequence of Fibroblast growth factor receptor 4 (Homo sapiens) (P22455 22-802 limits assumed): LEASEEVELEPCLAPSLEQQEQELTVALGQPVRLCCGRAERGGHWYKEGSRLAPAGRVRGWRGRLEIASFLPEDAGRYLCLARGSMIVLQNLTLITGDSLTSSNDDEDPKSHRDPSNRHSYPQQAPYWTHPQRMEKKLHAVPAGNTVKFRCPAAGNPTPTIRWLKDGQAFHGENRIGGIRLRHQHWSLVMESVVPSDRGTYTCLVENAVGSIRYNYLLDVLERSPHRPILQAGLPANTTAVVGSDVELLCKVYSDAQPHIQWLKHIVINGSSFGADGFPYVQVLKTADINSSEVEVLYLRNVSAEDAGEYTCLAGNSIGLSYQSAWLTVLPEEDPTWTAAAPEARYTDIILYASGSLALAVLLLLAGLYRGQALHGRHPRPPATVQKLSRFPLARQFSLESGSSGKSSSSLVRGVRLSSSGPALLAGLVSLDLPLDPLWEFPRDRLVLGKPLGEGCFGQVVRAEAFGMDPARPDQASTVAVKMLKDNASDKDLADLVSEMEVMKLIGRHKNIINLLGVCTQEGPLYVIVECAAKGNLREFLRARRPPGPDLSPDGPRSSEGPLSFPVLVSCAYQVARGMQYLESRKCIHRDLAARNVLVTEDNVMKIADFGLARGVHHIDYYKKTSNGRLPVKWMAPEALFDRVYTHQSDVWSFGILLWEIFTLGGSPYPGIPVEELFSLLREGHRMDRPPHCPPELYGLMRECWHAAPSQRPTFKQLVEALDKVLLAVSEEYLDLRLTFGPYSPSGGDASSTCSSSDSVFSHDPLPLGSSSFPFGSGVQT
Sequence of Tyrosine-protein kinase Fgr (Homo sapiens) (P09769 2-529 limits assumed): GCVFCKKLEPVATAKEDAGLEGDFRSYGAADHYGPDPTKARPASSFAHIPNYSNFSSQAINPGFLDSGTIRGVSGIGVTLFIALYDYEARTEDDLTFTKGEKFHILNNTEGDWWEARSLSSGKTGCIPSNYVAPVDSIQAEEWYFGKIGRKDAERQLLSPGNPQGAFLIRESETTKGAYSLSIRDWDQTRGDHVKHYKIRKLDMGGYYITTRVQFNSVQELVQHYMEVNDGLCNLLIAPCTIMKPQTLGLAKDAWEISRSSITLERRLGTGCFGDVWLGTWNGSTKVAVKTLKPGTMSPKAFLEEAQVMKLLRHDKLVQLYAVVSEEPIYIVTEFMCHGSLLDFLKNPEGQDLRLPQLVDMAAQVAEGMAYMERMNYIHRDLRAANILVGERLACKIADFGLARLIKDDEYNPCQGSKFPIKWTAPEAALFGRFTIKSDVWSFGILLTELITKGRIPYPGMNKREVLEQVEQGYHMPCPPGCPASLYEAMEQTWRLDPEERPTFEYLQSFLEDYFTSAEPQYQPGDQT

Structure (SMILES) | inhibition [1] [%] | inhibition [2] [%] | inhibition [3] [%] | inhibition [4] [%] | inhibition [5] [%] | inhibition [6] [%] | inhibition [7] [%] | inhibition [8] [%] | inhibition [9] [%] | inhibition [10] [%] | inhibition [11] [%] | inhibition [12] [%] | inhibition [13] [%] | inhibition [14] [%] | inhibition [15] [%] | inhibition [16] [%] | inhibition [17] [%] | inhibition [18] [%] | inhibition [19] [%] | inhibition [20] [%]
COc1cccc(COc2cc(-n3cnc4ccccc43)sc2C(N)=O)c1 | 1.25 | 1.93 | 1.54 | -2.33 | -0.83 | -1.3 | -4.17 | -9.33 | -0.53 | -0.84 | -0.77 | 0.89 | 1.25 | -1.78 | 0.73 | -0.39 | 1.18 | 0.3 | 1.75 | 2.33
COc1cc(C=NNc2ncnc3c2cnn3Cc2ccccc2)ccc1O | 4.03 | 11.8 | 52.1 | -1.46 | 1.82 | -1.99 | -1.02 | -4.43 | -1.56 | -1.07 | 7.59 | 14.6 | 30 | 2.67 | 1.13 | -5.44 | -5.52 | -5.58 | -4.22 | -0.2
NS(=O)(=O)c1ccc(-c2ccc3c(NC(=O)C4CC4)n[nH]c3c2)cc1 | -0.07 | 1.76 | 6.23 | 0.3 | 1.37 | -1.65 | 3.53 | 2.16 | -4.76 | 3.34 | 13 | 0.69 | 2.38 | 0.78 | 0.22 | 2.45 | 5.35 | 2.03 | 3.48 | 4.2
CCn1c(-c2nonc2N)nc2c(C#CC(C)(C)O)ncc(OCC3CCNCC3)c21 | -3.68 | 5.04 | 4.9 | 2.92 | 23.5 | -0.18 | 4.4 | 3.83 | 1.52 | 2.77 | 3.34 | 2.71 | 6.72 | -3.36 | -3.17 | 4.38 | 2.78 | 4.23 | 2.64 | 3.07
CCn1c(-c2nonc2N)nc2c(C#CC(C)(C)O)ncc(OC[C@@H]3CCCN3)c21 | 2.23 | 1.47 | 2.16 | 1.39 | 17.4 | -1 | -0.61 | -6.46 | -1.89 | -1.01 | 1.75 | -0.57 | 2.07 |  | -0.24 | 0.45 | 0.01 | 0.87 | 0.05 | 3.13
NC(=O)c1sc(-n2cnc3cc(C(F)(F)F)ccc32)cc1OCc1ccccc1Br | -0.34 | 2.13 | 2.99 | -0.46 | -0.01 | 0.18 | 3.13 | -3.16 | -3.05 | 1.7 | 2.02 | 2.56 | 3.46 | -0.71 | 1.87 | 3.64 | 2.26 | 1.31 | 2.01 | 1.82
Fc1ccc(-c2ncn(C3CCNCC3)c2-c2ccnc(Oc3ccccc3)n2)cc1 | -3.96 | 1.86 | 4.87 | 1.35 | 2.72 | -0.44 | 0.52 | -4.18 | -4.41 | 1.92 | 0.47 | 1.72 | -0.9 | -4.16 | -3.08 | 2.53 | 4.3 | 2.57 | 4.15 | -1.35
NS(=O)(=O)c1ccc(N/C=C2\C(=O)Nc3ccc4ncsc4c32)cc1 | 5.81 | 2.87 | 21.6 | 7.41 | 50.6 | 32.8 | 79.5 | 40.4 | 41 | 3.07 | 24.1 | 2.73 | 26.7 | -5.22 | 5.97 | 11 | 41 | 9.06 | 37.5 | -1.4
CCn1c(-c2nonc2N)nc2c(C#CC(C)(C)O)nc(O[C@@H](CN)c3ccccc3)cc21 | 1.13 | 3.54 | 28.6 | 36.1 | 79.8 | -2.74 | -0.29 | 2.74 | 1.49 | 0.32 | 6.97 | 2.89 | 23.8 | 0.99 | 1.24 | -0.9 | 5.48 | -1.97 | 6.51 | -3.13
Nc1nonc1-c1nc2cnccc2n1C1CCCCC1 | -1.15 | -0.56 | 6.63 | -1 | 4.33 | -0.01 | 4.32 | 3.29 | 6.77 | -1.27 | -0.87 | 1.72 | 3.33 | -2 | -0.79 | -2.13 | 4.56 | -1.6 | 5.12 | 2.21
COc1cc2c(cc1Nc1nc(Nc3ccsc3C(N)=O)c3cc[nH]c3n1)N(C(=O)CN(C)C)CCC2 | 1.79 | 7.89 | 10.7 | -1.61 | 1.49 | -1.64 | 1.45 | -8.75 | -1.13 |  |  | 1.43 | 2.18 | -0.11 | 1.86 | -0.02 | 1.67 | 0.32 | 0.47 | -0.98
COc1cccc(-n2ncc3c(N/N=C/c4ccncc4)ncnc32)c1 | 7.56 | 29 | 70 | 1.64 | 27.6 | 7.06 | 28.3 | 11.5 | 0.71 | 8.97 | 41.6 | 26.7 | 73 | 2.84 | 3.98 | 10.3 | 21.5 | 11 | 23.1 | -6.75
CCn1c(-c2nonc2N)nc2c(C#CCN)ncc(OCCCN)c21 | 0.77 | 5.41 | 1.7 | 0.25 | 0.93 | 1.97 | 0.52 | 2.12 | 5.33 | -0.44 | 3.68 | 0.61 | 3.6 | 2.74 | 2.46 | -4.66 | -4.6 | -5.05 | -3.78 | 2.59
Cc1cc(-c2ccco2)cc(C)c1/C=C/c1cncc(-c2nn[nH]n2)c1 | 1.04 | 3.13 | 6.29 | -0.74 | 1.77 | 1.31 | 1.79 | -3.95 | 2.63 | 0.37 | 0.02 | 1.68 | 6.08 | -1.84 | 0.77 | 1.61 | 1.61 | 1.63 | 3 | -1.69
